Screening results: PubChem, several laboratories
INS promoter inh: TRM-6 insulin promoter activity inhibition | TRM-6 cells (human fetal islet line), insulin promoter-eGFP reporter, imaging; reporter expression induced with tamoxifen | inhibition, % at 2 µM | hit rate 0.9% among 130,000;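 active = inhibition above the mean plus 3 SD, with well images judged a real hit on visual review, cut at about 60% in these data, passing the limit was not always enough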
Lmaj promast: reduces viability of Leishmania major promastigotes | resazurin fluorescence viability | inhibition, % at 10 µM | hit rate 9% among 200,000; in the data active = inhibition above about 50%;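 also: promastigotes grown with compound for 44 hours at 28 °C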
p97 ATPase inh: human p97 ATPase inhibition; P55072; recombinant p97 ATPase, Kinase-Glo ATP luminescence, 3 h; inhibition, % at 8 µM; hit rate 0.42% among 220,000; AID 1481; in the data active = inhibition above about 15%;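 also: 0% = DMSO vehicle and 100% = wells lacking enzyme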
Target sequence (P55072 whole entry, looked up): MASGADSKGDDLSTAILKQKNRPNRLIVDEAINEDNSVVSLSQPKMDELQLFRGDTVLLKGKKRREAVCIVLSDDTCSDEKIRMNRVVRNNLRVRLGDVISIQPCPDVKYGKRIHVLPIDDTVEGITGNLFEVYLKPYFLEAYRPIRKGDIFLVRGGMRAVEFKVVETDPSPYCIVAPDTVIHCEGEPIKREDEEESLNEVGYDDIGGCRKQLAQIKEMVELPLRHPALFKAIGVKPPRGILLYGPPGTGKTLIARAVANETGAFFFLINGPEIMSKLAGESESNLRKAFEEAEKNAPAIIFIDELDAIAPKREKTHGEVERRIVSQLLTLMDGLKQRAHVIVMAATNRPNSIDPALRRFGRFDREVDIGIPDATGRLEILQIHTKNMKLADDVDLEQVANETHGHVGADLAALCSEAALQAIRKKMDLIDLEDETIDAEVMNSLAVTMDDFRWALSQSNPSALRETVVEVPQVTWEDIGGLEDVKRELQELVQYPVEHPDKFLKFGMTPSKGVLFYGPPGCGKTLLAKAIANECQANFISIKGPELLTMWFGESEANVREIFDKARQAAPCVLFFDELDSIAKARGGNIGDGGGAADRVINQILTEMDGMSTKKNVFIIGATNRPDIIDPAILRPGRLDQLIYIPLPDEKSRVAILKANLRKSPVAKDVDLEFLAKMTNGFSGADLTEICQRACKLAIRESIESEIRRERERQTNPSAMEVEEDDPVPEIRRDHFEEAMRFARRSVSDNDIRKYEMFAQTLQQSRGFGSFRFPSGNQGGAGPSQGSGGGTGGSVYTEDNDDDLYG
HCT116 PTEN-null: suppresses growth of cells with PTEN deletion | HCT116 PTEN-null viability, CellTiter-Glo, 60 h; stronger effect = lower value | AID 827 | hit rate 1.2% among 140,000 | viability, % at 10 µM;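 active = viability at or below a set limit, 4 SD under the median of all tested compounds, cut at about 3.7% in these data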;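 also: PTEN knockout HCT116 line with beta catenin targeted HCT116 as companion control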
ROMK mod: modulates human ROMK potassium channel activity; Tet-inducible ROMK, thallium flux fluorescence; actives lie on both sides; B-score at 10 µM; hit rate 2% among 130,000; AID 1918;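 active = signal ratio slope over the read window, or its plate-corrected B-score, at least 3 SD from the plate mean, either direction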;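 also: B-score of the F/F0 ratio slope over 7 to 12 s after thallium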
bCat KO growth: beta-catenin-lacking colon tumor cell growth suppression. HCT116 beta-catenin knockout viability, CellTiter-Glo, 60 h; stronger effect = lower value. AID 818. viability, % at 10 µM. hit rate 1.5% among 140,000;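 active = viability at or under a set limit, the compound median less 4 SD, cut at about 6% in these data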;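 also: 0% = Hyamine 1622 control at 20 µM and 100% = untreated cell control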
Starred values were filed as active, the others as inactive; ? = inconclusive; nt = no result given. Rows were chosen to be rich in hits. Some 10% of all compounds tested hit in one or more screens of this group.

SMILES | INS promoter inh | Lmaj promast | p97 ATPase inh | HCT116 PTEN-null | ROMK mod | bCat KO growth
CCN(C(=O)C1CCN(S(=O)(=O)c2ccc3c(c2)oc(=O)n3C)CC1)c1cccc(C)c1 | nt | 6 | -1 | 97 | nt | 94
COc1ccc(C(=O)Nc2c(Cl)cc(Cl)cc2C(=O)N2CCOCC2)cc1 | nt | 6 | 2 | nt | 0.12 | nt
Cc1cccc(C(=O)OCc2cncs2)c1 | nt | 1 | -3 | nt | 0.23 | nt
CCCCOc1c(Cl)cc(CNC(C)(C)CO)cc1OCC | -60 | 42 | -6 | 72 | nt | 73
Fc1ccc(COc2ccc(Br)cc2CNCC2CCCO2)cc1 (centres undefined) | nt | 82* | -1 | nt | -1.8 | nt
COc1ccc(/C=C2\CCCc3c2nc2ccc(C)cc2c3C(=O)O)cc1O | nt | nt | -4 | nt | nt | nt
O=C1CN(C(=O)c2cc([N+](=O)[O-])ccc2Cl)C(c2ccc(F)cc2)c2cc(F)ccc2N1 (centres undefined) | -76 | 79* | -3 | 80 | -0.37 | 78
O=C(Nc1nc(-c2nc3ccccc3s2)cs1)c1ccco1 | ? | -8 | 2 | 79 | nt | 83
CCOc1ccc2[nH]c(=O)c(CN(CCN3CCCC3)C(=S)Nc3ccccc3OCC)cc2c1 | nt | 98* | 7 | nt | -2.4 | nt
COc1ccc(/C(C)=N/Nc2ccc(C(=O)O)cc2)c(OC)c1 | 14 | 53* | 3 | 93 | 1.4 | 89
COc1ccc2nc3cccc(OC)c3nc2c1 | nt | 10 | 4 | nt | -0.24 | nt
O=C(Cc1ccc([N+](=O)[O-])cc1)N1CCCc2ccccc21 | 50 | 13 | -6 | nt | 0.25 | nt
Cc1ccc(S(=O)(=O)CCc2nc3ccccc3s2)cc1C | -17 | -5 | 1 | 98 | nt | 103
O=C(NC(=S)N1CCOCC1)c1cc2ccccc2o1 | nt | -9 | -4 | nt | 0 | nt
Cc1ccc(/C=N\NC(=O)/C(=C\Nc2nccc(C)n2)NC(=O)c2ccccc2)cc1 | nt | nt | 7 | nt | nt | nt
Cc1nc(-c2ccc(NC(=O)c3ccccc3C)cc2)cs1 | nt | 50* | -1 | nt | 0.17 | nt
COc1ccc2nc(NC(=O)CCn3cccc3)sc2c1 | -73 | 56* | 1 | 104 | -1.2 | 102
Cc1cc(C)c(N(C(=O)CN2C(=O)c3ccccc3S2(=O)=O)C(C(=O)NCC2CCCO2)c2ccc(F)cc2)c(C)c1 (centres undefined) | 40 | 69* | 3 | 98 | nt | 101
Oc1c(CN2CCN(c3ccccn3)CC2)cc(Cl)c2cccnc12 | -44 | 100* | 2 | 2.6* | nt | 2.0*
Nc1c(S(=O)(=O)c2cc(Cl)ccc2Cl)c2nc3ccccc3nc2n1CCN1CCOCC1 | 5 | 80* | -2 | 52 | -0.96 | 59
Cc1cc(C)nc(SCC(CSc2nc(C)cc(C)n2)C(=O)O)n1 | -24 | -1 | 1 | nt | nt | nt
O=C(Nc1ccc(N2C(=O)C3C4C=CC(C4)C3C2=O)cc1)Nc1cccnc1 (centres undefined) | 53 | 1 | 4 | 103 | nt | 86
COc1ccc(CN2CCCC(C(=O)N(C)Cc3ccccc3)C2)cc1OC (centres undefined) | nt | 86* | 0 | 88 | nt | 79
Cc1cc(C)c(C)c(OCCCn2ccnc2)c1 | -17 | 82* | -6 | 79 | -0.52 | 85
Cc1ccc2c(CN3CCN(CCO)CC3)cc(=O)oc2c1 | 11 | 1 | -3 | 105 | -0.23 | 96
SMILES | INS promoter inh | Lmaj promast | p97 ATPase inh | HCT116 PTEN-null | ROMK mod | bCat KO growth
NNC(=O)[C@H](Cc1ccccc1)NC(=O)Nc1ccc2c(c1)OCCO2 | nt | nt | 5 | nt | nt | nt
CC(=O)C1=C(C)NC(SCC(=O)c2ccccc2)=C(C#N)C1c1ccco1 (centres undefined) | -57 | 8 | -2 | 51 | -0.0098 | 64
COc1cc2c(cc1OC)C(SC)=NC(C)(C)C2 | -19 | 45 | -6 | 12 | -1.9 | 2.2*
Cc1ccc(N/N=C(\C#N)C(=N)N2CCOCC2)cc1 | 7 | 87* | 3 | 101 | nt | 93
CCCC1C2CN(C(C)C)CC=C2C(C#N)=C(N)C1(C#N)C#N (centres undefined) | nt | 76* | 4 | 100 | -2 | 103
CCOc1cc(/C=C2\C(=O)ON=C2C)ccc1OCc1ccccc1 | -9 | 38 | 3 | 60 | nt | 71
Cc1cc(C)c(S(=O)(=O)NNC(=O)C2CCN(Cc3ccccc3)CC2)c(C)c1 | 14 | 91* | 9 | 81 | nt | 83
CN1CCCN(C(=O)c2cc(-c3ccc(Cl)c(Cl)c3Cl)nc3ccccc23)CC1 | nt | 55* | 0 | nt | -0.31 | nt
CCCCCN(C(=O)NC(=O)Nc1ccc(C)cc1)S(=O)(=O)c1ccccc1 | nt | 2 | 2 | 104 | nt | 90
CCc1ccc(NC(=O)CN(c2ccc3c(c2)OCO3)S(=O)(=O)c2c(C)noc2C)cc1 | nt | 4 | -4 | 79 | nt | 70
CCN(C(=O)COC(=O)c1cc(=O)[nH]c2ccccc12)C1CCS(=O)(=O)C1 (centres undefined) | nt | nt | 8 | nt | nt | nt
NC(=O)C1CCN(CC(=O)Nc2ccccc2Sc2ccc(Cl)cc2)CC1 | nt | 93* | -3 | 72 | nt | 77
Cc1oc(CN2CCOCC2)cc1C(=O)O | nt | -4 | 6 | nt | 0.33 | nt
CC(C)c1ccccc1NC(=O)c1cccc(NC(=O)c2ccccc2)c1 | -52 | 91* | 2 | 91 | -0.054 | 91
COc1ccc(C(=O)N/N=C/c2cn[nH]c2-c2ccc(OC)cc2OC)cc1 | 66* | -7 | 2 | 90 | 0.26 | 87
COc1cccc(CNC(=O)CCl)c1 | nt | 4 | 0 | 64 | nt | 70
O=C(CN1CCN(C(=O)C2COc3ccccc3O2)CC1)Nc1ccccc1 (centres undefined) | nt | nt | 7 | nt | nt | nt
CC1=C(C(=O)OC(C)C)C(c2ccc(N(C)C)cc2)C2=C(CC(C)(C)CC2=O)N1 (centres undefined) | nt | 23 | -4 | 83 | nt | 87
C=CCc1ccccc1OCCn1ccnc1 | 37 | 1 | 2 | 99 | nt | 105
CC(NC(=S)Nc1ccc(S(=O)(=O)N2CCOCC2)cc1)C1CC2CCC1C2 (centres undefined) | 0 | 63* | -4 | 55 | nt | 69
O=C(COC(=O)Cc1ccccc1F)Nc1cccc(S(=O)(=O)NC2=NCCCCC2)c1 | -44 | -3 | 0 | nt | 0.01 | nt
Cc1ccc(/C=C/C(=O)NCc2ccccn2)o1 | 66* | -4 | -5 | 96 | -0.47 | 95
CC1(C)C2CCC1(C)C(OC(=O)c1ccccc1C(=O)O)C2 (centres undefined) | nt | nt | 1 | nt | nt | nt
COc1cc2c(cc1C1NC(=S)NC(C)=C1C(N)=O)CCCC2 (centres undefined) | -33 | -1 | 6 | nt | 0.44 | nt
Cc1conc1NC(c1cccs1)c1ccc2cccnc2c1O (centres undefined) | nt | 99* | -2 | 2.6* | nt | 3.5*
CC1Cc2ccccc2N1C(=O)COC(=O)CCc1nc2ccccc2c(=O)[nH]1 (centres undefined) | 37 | -2 | 3 | nt | -1 | nt
O=C(/C=C/c1cccc(Cl)c1)Nc1ccncc1 | 35 | 61* | 5 | 79 | nt | 80
O=S(=O)(c1cnccc1N1CCN(/N=C/c2ccccc2)CC1)N1CCCCC1 | 42 | 50* | 6 | 89 | nt | 77
Cc1nc(N2CCOCC2)[nH]c(=O)c1C | nt | -6 | 5 | nt | nt | nt
